From PubChem BioAssay AID651821 (The Scripps Research Institute Molecular Screening Center, 2012)
Hit rate of the full screen: of about 370,000 compounds, about 4,700 (1.3%) were called active. Only a selection was taken, and actives are over-represented in it overall. Values without a mark were called inactive.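 The calls were made as follows: active = inhibition above the plate cutoff, the mean of all test compounds on that plate plus 3 SD (cut at about 35% in these data); inactive = the rest.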

assay: binders of r(CAG) RNA repeats, primary screen, biochemical, fluorescence (AID 651821); conditions: r(CAG) RNA repeat, TO-PRO-1 dye displacement fluorescence; at 3 µM; hits give high values;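 also: 0% = DMSO alone and 100% = 100 µM mitoxantrone as full dye displacement; higher means more dye released from RNA so lower well fluorescence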

| Structure (SMILES) | inhibition |
| --- | --- |
| COc1cc(NC(=O)c2ccccc2NS(=O)(=O)c2ccc(Cl)s2)cc(OC)c1 | 84.6% (active) |
| Cc1c(C(=O)CN2CCOCC2)[nH]c2ccccc12 | 1.32% |
| CC(C(=O)Nc1ccc(O)c(C(=O)O)c1)N1C(=O)/C(=C/c2cccs2)SC1=S (configuration not stated) | 87.5% (active) |
| Cc1cc2nc(-c3ccc(F)cc3)c(Cc3ccsc3)n2c(C)c1Br | 5.76% |
| C[C@@H]1CN([C@H](C)CO)S(=O)(=O)c2ccc(C#C[C@@H](C)O)cc2O[C@@H]1CN(C)Cc1ccc(-c2ccccc2)cc1 | 4.36% |
| CC1CCN(S(=O)(=O)c2nnc(NC(=O)COc3ccccc3F)s2)CC1 | 8.39% |
| COC(=O)C1=C(C)N(Cc2cccc(C(F)(F)F)c2)C(=NCc2ccccc2)NC1c1ccccc1C(F)(F)F (configuration not stated) | 4.41% |
| O=S1(=O)c2ccc(Br)cc2-n2nncc2CN1Cc1cccc(Cl)c1 | 7.4% |
| NC(=O)c1ncn([C@@H]2O[C@H](C(=O)O)[C@@H](O)[C@H]2O)n1 | 1.22% |
| O=C(O)c1ccc2c(c1)C(=O)N(c1ccc(/C=C/C(=O)c3ccccc3)cc1)C2=O | 46.3% (active) |
| CC(=O)c1ccc(Nc2nc(C(N)c3ccccc3)cs2)cc1 (configuration not stated) | 6.98% |
| COc1ccc(NS(=O)(=O)c2cc(NC(=O)COc3ccccc3F)ccc2OC)cc1 | 4.34% |
| O=[N+]([O-])c1ccc(NS(=O)(=O)c2ccccc2)c(Cl)c1 | 6.07% |
| NC(c1csc(NC(=O)Nc2ccccc2Oc2ccccc2)n1)c1ccccc1Cl (configuration not stated) | 14% |
| COc1ccc(Cn2ccc3ccc(-c4ccc5ccn(Cc6ccccc6C)c5c4)cc32)cc1 | 15.1% |
| COc1ccc(C(=O)Nc2cccc(/C=C(/CCC(=O)O)c3nc4ccccc4s3)c2)cc1 | 71.7% (active) |
| O=C(NCC1CCCO1)/C(=C/c1ccc(Cl)cc1)NC(=O)c1ccccc1 (configuration not stated) | -2.17% |
| CCOc1c(Br)cc(/C=C2\C(=O)N(CCC#N)N=C2C)cc1OC | 16.2% |
| N[C@@H](Cc1ccccc1)C(=O)N1CCC[C@@H]1C(=O)N1CCC2CCN(S(=O)(=O)c3ccccc3)CC21 (some centres not stated) | 0.99% |
| COc1ccc(OC)c(NC(=O)CSc2nc(N)c(-c3ccccc3)c(=O)[nH]2)c1 | 4.81% |
| CCOc1ccc(NC(=O)CSc2nc3ccccc3c(=O)n2Cc2cccs2)cc1 | 1.43% |
| NC(c1csc(NC(=O)Nc2cccc(C(F)(F)F)c2)n1)C1CCCCC1 (configuration not stated) | 35.2% (active) |
| CC(Oc1ccc2ccccc2c1)C(=O)NNC(=S)NC(=O)c1ccco1 (configuration not stated) | 48.2% (active) |
| CCCCCNC(=O)C(c1ccc(OC)cc1)n1c(=O)c(-c2ccccc2)nc2ccccc21 (configuration not stated) | 7.62% |
| O=C(CN1CCC(NC(=O)NCc2ccccc2)CC1)Nc1ccc2c(c1)OCCO2 | 0.82% |
| CCOC(=O)c1ccccc1N1C(=O)C2Sc3[nH]c(=O)sc3C(/C=C/c3ccccc3)C2C1=O (configuration not stated) | 54% (active) |

| Structure (SMILES) | inhibition |
| --- | --- |
| O=C(Nc1c(-c2ccccc2)nc2c(Br)cc(Br)cn12)c1ccco1 | 7.88% |
| Cc1nn2c(c1-c1ccccc1)N=C(c1ccco1)CC2c1ccccc1 (configuration not stated) | 11.8% |
| Cc1ccc(S(=O)(=O)N(C)C)cc1NC(=O)/C=C/c1cccs1 | 0.22% |
| O=S(=O)(c1cccs1)N1CCCc2nc(-c3ccc(Br)cc3)ccc21 | 4.14% |
| Cc1ccc(-c2csc(C(C#N)=C(O)CN3CCN(C(=O)c4ccco4)CC3)n2)cc1 | 42.8% (active) |
| COC(=O)C1CN(Cc2ccc(F)cc2)CCS(=O)(=O)N1Cc1ccc(Cl)cc1 (configuration not stated) | 2.48% |
| CCCCN1CCN(C(=O)c2ccc3c(c2)NC(=O)C(C)(C)O3)CC1 | -0.58% |
| N#Cc1ccccc1OC[C@@H](O)CN1CCC(C(O)(c2ccccc2)c2ccccc2)CC1 | 2.31% |
| CC(C)CNc1cccc2c1S(=O)(=O)N(Cc1cn(Cc3ccc(Cl)cc3)nn1)Cc1ccccc1O2 | 5.62% |
| COC(=O)c1c(NC(=O)CN2C(=O)NC(CCc3ccccc3)C2=O)sc2c1CCCCC2 (configuration not stated) | 10% |
| O=C(CCS(=O)(=O)c1ccccc1)Nc1ccc(Cl)c(Cl)c1 | 5.15% |
| CCC(CC)C(=O)Nc1ccc(S(=O)(=O)Nc2nccs2)cc1 | 3.15% |
| COC(=O)[C@]12C[C@H](CC(=O)N3CCN(C(=O)C4CC4)CC3)C(=O)N(CCC3=CCCCC3)C1=C[C@H](C(C)C)O[C@@H]2C1CC1 | 3.85% |
| O=C(N/N=C/c1cc(Cl)cc([N+](=O)[O-])c1O)C(O)(c1ccccc1)c1ccccc1 | 75.8% (active) |
| O=C(CC(O)(C(F)(F)F)C(F)(F)F)Nc1ccc(Cl)c(Cl)c1 | 4.89% |
| O=C(CSc1nnc(-c2ccccn2)n1-c1ccccc1)Nc1ccc2c(c1)OCO2 | 1.36% |
| Cc1ccccc1C(=O)N[C@H](C(=O)N1CCC[C@H]1C(=O)NCc1ccccc1)C(C)C | 0.37% |
| CC(C)(C)c1ccc(CSc2nnc(-c3cccs3)o2)cc1 | -0.86% |
| CCOC(=O)N1CCN(C(=O)C[C@H]2C[C@@]3(C(=O)OC)C(=C[C@H](C(C)(C)C)O[C@@H]3C)N(Cc3ccc(Cl)cc3Cl)C2=O)CC1 | 7.87% |
| CC(C)N1CCCCC(NC(=O)c2ccc3ccccc3c2)C1=O (configuration not stated) | 2.21% |
| Cc1ccc(-n2ncc3c(Nc4cccc(C(=O)O)c4)ncnc32)cc1 | 40.9% (active) |
| Brc1ccc2nc(-c3ccccc3)c(Cc3ccccc3)n2c1 | 13.1% |
| O=C1Nc2ccccc2OC1CC(=O)N1CCCCCCC1 (configuration not stated) | 4.22% |
| COc1ccc2c(c1)CN1CN(CCc3ccccc3)S(=O)(=O)CC21 (configuration not stated) | 3.05% |
| Cc1ccc(C(=O)Nc2c(C#N)c(C)c(C)n2Cc2ccccc2)cc1 | 0.41% |
| O=c1ccc2cc(S(=O)(=O)Nc3ccccc3F)ccc2o1 | -1.01% |
